Out of some 360,000 compounds screened, about 11,000 (3.1%) were called active. Another 2% or so got no clear call; they are omitted. The full list was thinned out, with actives kept by preference. Values without a mark were called inactive. Rule as the data show it: active = fluorescence intensity above about 16000; inconclusive = no clear call, values can overlap the other calls; inactive = below that.
assay: compound fluorescence in toxin protease inhibitor counterscreen, primary screen, artefact control for toxin protease inhibitor project, biochemical, multiplex microsphere, HTS (AID 624483); settings: compound autofluorescence counterscreen, microsphere flow cytometry; hits give high values

Point of comparison: Cc1cccc(CN2CCN(C3CN(Cc4ccccc4)S(=O)(=O)C3)CC2)c1 (stereo unspecified), fluorescence intensity 5880. Against it:
- O=C(c1cc2ccccc2s1)N1CCN(c2ccccn2)CC1 — lower, 5840
- O=C(c1c(F)cccc1Cl)N1CCN(c2ccccn2)CC1 — higher, 6090
- CC1(C(=O)NS(=O)(=O)c2cccc(OC(F)F)c2)CCN1C(=O)C1CC1 (stereo unspecified) — lower, 3660
- O=C(NC1CCCC1)C(c1ccccn1)N(C(=O)c1csnn1)C1CCCC1 (stereo unspecified) — lower, 3210
- COc1ccc(C(=O)NCc2ccccc2C)cc1S(=O)(=O)NC1CCCC1 — lower, 3480
- CCOc1ccc(C)cc1S(=O)(=O)NC1CCCCCC1 — higher, 5960
- CCCCC(=O)N(C)c1c(CC)nc2c(OCc3ccc(S(C)(=O)=O)cc3)cccn12 — lower, 4320
- CC(C)Oc1cc(F)ccc1-c1cc(C(=O)Nc2cccc(Cl)c2)[nH]n1 — lower, 3940
- CCC1OC(C2CC2)CC2=C1C(=O)OC(C)(C)O2 (stereo unspecified) — lower, 5440
- CCc1nc2ccc(C(=O)NCc3ccc(OC)cc3)cn2c1N(CC)Cc1cccc(Br)c1 — lower, 4320
- CN(C)CCNC(=O)Nc1cccc(Cl)c1Cl — lower, 2400
- COc1ccccc1NC(=O)CC(NCCN(C)C)C(=O)O (stereo unspecified) — higher, 15400
- FC(F)(F)COc1nc(N2CCCCC2)nc(N2CCNCC2)n1 — lower, 2450
- FC(F)(F)Oc1ccccc1C(c1nnnn1C1CCCCC1)N1CCN(C/C=C/c2ccccc2)CC1 (stereo unspecified) — lower, 4590
- Cc1cc2ccccn2c1C(=O)c1cccc(S(=O)(=O)N2CCOCC2)c1 — lower, 4300
- CCOC(=O)N/N=C1\CC(C)S(=O)(=O)c2ccc(Cl)cc21 (stereo unspecified) — lower, 3940
- O=C(CC(=O)N/N=C\c1ccc(F)cc1)NCCc1ccccc1 — lower, 3990
- Cc1ccc(COc2ccc(/C=N/NC(=O)CN3CCCCC3)cc2)cc1 — lower, 3530
- O=C(CN1CCN(C/C=C/c2ccccc2)CC1)Nc1ccc(F)cc1F — lower, 4560
- O=C(CCC(=O)Nc1ccccc1)N/N=C/c1ccccc1F — lower, 2560
- c1ccc2c(c1)C(=NC1CCCCC1)NC2=NC1CCCCC1 — higher, 8360
- CCOc1ccccc1N1C(=O)CC(Sc2nccc(C)n2)C1=O (stereo unspecified) — lower, 4180
- COC(=O)[C@]12CCCCC=C1N(Cc1ccco1)C(=O)[C@H](CC(=O)NCCCCc1ccccc1)C2 — lower, 5100
- Cc1cccc(-c2cnc(C(O)c3cc(C)cc(C)c3)[nH]2)c1 (stereo unspecified) — lower, 3860
- Cc1ccc(S(=O)(=O)N2CCC(C)CC2)cc1C(=O)NCc1ccccn1 — lower, 5690
- CCOC(=O)C1CCN(C(=O)/C=C/c2cc(OC)c(OC)c(OC)c2)CC1 — lower, 2640
- CCOC(=O)C1CCN(S(=O)(=O)c2cc(F)ccc2OC)CC1 — lower, 4720
- O=C(Nc1ccc2c(c1)OCCO2)C1c2ccccc2OCC(=O)N1Cc1ccccn1 (stereo unspecified) — lower, 5110
- Cc1[nH]c2ccccc2c1C(=O)CN1CC(C)CC(C)C1 (stereo unspecified) — lower, 4370
- Cc1[nH]c2ccccc2c1C(=O)CN1CCCC(C)C1 (stereo unspecified) — lower, 3780
- O=C(O)c1cc(S(=O)(=O)NC2CCCc3ccccc32)ccc1O (stereo unspecified) — lower, 3070
- Cc1nc(C(F)(F)F)ccc1C(=O)N1CCC1(C)C(=O)NS(=O)(=O)c1ccccc1 (stereo unspecified) — lower, 2950
- Nc1nc2c(ncn2[C@@H]2O[C@H](CNS(=O)(=O)N3CCc4ccccc4C3)[C@@H](O)[C@H]2O)c(=O)[nH]1 — lower, 5780
- Cc1ccccc1CCN(CC(=O)NC1CCCCC1)C(=O)c1csnn1 — lower, 4280
- CCOCCC(=O)Nc1ccc2c(c1)c(=O)n(C)n2-c1ccc2ccccc2c1 — lower, 4100
- O=C(CN1CCOCC1)N/N=C/c1ccc(-c2ccc(Br)cc2)o1 — higher, 6290
- O=C(Cc1ccc(Br)cc1)NCCN1CCOCC1 — lower, 4390
- COCCOC1CCN(C(=O)c2ccc(OC)c(OC3CCN(C(C)C)CC3)c2)CC1 — lower, 5660
- OC[C@@H]1CN(Cc2cccs2)C[C@H](n2cnc3c(Nc4ccccc4)ncnc32)O1 — lower, 2850
- CCN(CC)CCNC(=O)c1ccc(NC(=O)c2cc(-c3ccncc3)nc3ccccc23)cc1 — higher, 5900
- Cc1nc2ccccc2c2oc(C(=O)NCCCN3CCC(C)CC3)cc12 — higher, 6790
- COc1cc(CCN=Cc2ccccc2O)c([N+](=O)[O-])cc1OC — higher, 6170
- CCOC(=O)[C@]12CCCC=C1N(Cc1ccc3c(c1)OCO3)C(=O)[C@H](CC(=O)NCc1cccs1)C2 — lower, 4370
- O=C(NC1CCCCCC1)c1cccnc1Sc1ccc(Cl)cc1 — lower, 2130
- COc1cccc(CNC(=O)c2cccnc2Sc2ccc(Cl)cc2)c1 — higher, 5920
- C=CCn1c(=O)n(C)c2c(=O)n(C)c(=O)n(C)c21 — lower, 3000
- O=[N+]([O-])c1ccc(CN2CC(N3CC=CC3)CS2(=O)=O)cc1 (stereo unspecified) — higher, 6550
- CCOc1ccc(-c2cn(S(=O)(=O)c3cccc4nsnc34)nc2N)cc1 — lower, 4610
- CCCCNC(=O)OC1CC2CC1[C@H]1CCCCN1C2=O (stereo partly specified) — lower, 5740
- Cn1ncc2c(Nc3cccc4ccccc34)ncnc21 — lower, 3210

For Cc1cc(C(=O)N2CCN(c3ccccn3)CC2)c(C)o1, the fluorescence intensity was 21600 (active).
With COc1ccc(C)cc1S(=O)(=O)NC1CCCCC1 the fluorescence intensity was 20200 (active).
For CN(C)CCNC(=O)C(C(=O)c1ccccc1)n1ccccc1=O (stereo unspecified), the fluorescence intensity was 23600 (active).
With O=C(CN1CCSCC1)N/N=C/c1ccc(F)cc1F the fluorescence intensity was 23700 (active).
For O=C(CN1CCSCC1)N/N=C/c1ccc(F)cc1, the fluorescence intensity was 19800 (active).
With CCOC(=O)C1CCCCN1Cc1ccc(OC)c(OC)c1OC (stereo unspecified) the fluorescence intensity was 21900 (active).
With Cc1[nH]c2ccccc2c1C(=O)CSCC(=O)O the fluorescence intensity was 23600 (active).
With CCOC(=O)CN(C(=O)CN1CCOCC1)c1ccc(Br)cc1 the fluorescence intensity was 16500 (active).
For CCCN(CCC)CCNC(=O)c1cc2c(C)nc3ccccc3c2o1, the fluorescence intensity was 23700 (active).
In the case of O=C(NCc1cccnc1)c1cccnc1Sc1ccc(Cl)cc1, the fluorescence intensity is reported as 16900 (active).

From PubChem BioAssay AID624483 (NMMLSC, 2012)
